{"source": "PubChem BioAssay AID1986", "about": "(Sanford-Burnham Center for Chemical Genomics, 2009)", "assay": "inhibitors of HIV fusion peptide binding, primary screen, biochemical, uHTS, fluorescence dequenching (AID 1986)", "conditions": "cell-free peptide binding, 30 min, stronger effect = higher value", "note": "In all, about 290,000 compounds went through this assay and about 890 (0.31%) were called active. Rule as the data show it: active = inhibition mostly above about 52% (no sharp cut-off); inactive = mostly below about 76%. For the sample, actives were picked, then their nearest neighbours and some compounds at random.", "data": [{"smiles": "CCOc1cc(N2CCOCC2)c(OCC)cc1NC(=O)COC(=O)c1cc2ccccc2cc1O", "values": [{"measurement": "inhibition", "setting": "at 20 µM", "result": "-0.9% (inactive)"}]}, {"smiles": "CN(/C=C/C(=C/C=[N+](C)c1ccccc1)OCCCS(=O)(=O)[O-])c1ccccc1", "values": [{"measurement": "inhibition", "setting": "at 20 µM", "result": "71.6% (active)"}]}, {"smiles": "COc1ccc2nc(C)cc(NCc3ccc(F)cc3)c2c1", "values": [{"measurement": "inhibition", "setting": "at 20 µM", "result": "65.2% (active)"}, {"measurement": "inhibition", "setting": "measured here: repeat confirmation average inhibition, at 18.6 µM", "result": 53, "unit": "%"}]}, {"smiles": "CN(/C=C/C(=C\\C=[N+](C)c1ccccc1)OCCCS(=O)(=O)[O-])c1ccccc1", "values": [{"measurement": "inhibition", "setting": "at 20 µM", "result": "24.5% (inactive)"}]}, {"smiles": "O=C1N=C(N2CCN(c3ccccc3)CC2)S/C1=C/c1ccco1", "values": [{"measurement": "inhibition", "setting": "at 20 µM", "result": "-1.8% (inactive)"}]}, {"smiles": "COc1ccc(/C=C/C(=O)NC(=S)Nc2cc3oc4ccccc4c3cc2OC)cc1", "values": [{"measurement": "inhibition", "setting": "at 20 µM", "result": "1.6% (inactive)"}]}, {"smiles": "O=S(=O)([N-]c1nc2ccccc2nc1-[n+]1ccc(-c2ccncc2)cc1)c1ccccc1", "values": [{"measurement": "inhibition", "setting": "at 20 µM", "result": "83.2% (active)"}]}, {"smiles": "N#Cc1ccc2ccn(CC(=O)NCc3ccccc3)c2c1", "values": [{"measurement": "inhibition", "setting": "at 20 µM", "result": "-1.6% (inactive)"}]}, {"smiles": "COc1ccc(C)cc1-n1nnnc1SCC1CCCO1", "note": "(stereo not given)", "values": [{"measurement": "inhibition", "setting": "at 20 µM", "result": "1% (inactive)"}]}, {"smiles": "CC(=O)CC(c1ccc([N+](=O)[O-])cc1)c1c(O)c2ccccc2oc1=O", "note": "(stereo not given)", "values": [{"measurement": "inhibition", "setting": "at 20 µM", "result": "3.8% (inactive)"}]}, {"smiles": "Cc1cccc2cc(C(c3nnnn3Cc3ccc4c(c3)OCO4)N3CCCC3)c(=O)[nH]c12", "note": "(stereo not given)", "values": [{"measurement": "inhibition", "setting": "at 20 µM", "result": "-1.7% (inactive)"}]}, {"smiles": "O=C(CN1CCN(c2ccc(F)cc2)CC1)Nc1ccc(S(=O)(=O)N2CCOCC2)cc1", "values": [{"measurement": "inhibition", "setting": "at 20 µM", "result": "0.3% (inactive)"}]}, {"smiles": "CCC(C)NC(=O)COC(=O)c1cccnc1Nc1ccccc1F", "note": "(stereo not given)", "values": [{"measurement": "inhibition", "setting": "at 20 µM", "result": "0.1% (inactive)"}]}, {"smiles": "COc1ccc(-n2ncc(C(=O)NC3CC3)c2C2CCN(C(=O)OC(C)(C)C)CC2)cc1", "values": [{"measurement": "inhibition", "setting": "at 20 µM", "result": "1.2% (inactive)"}]}, {"smiles": "CCOCCCNC(=O)/C(C#N)=C/c1ccc(C)o1", "values": [{"measurement": "inhibition", "setting": "at 20 µM", "result": "-0.3% (inactive)"}]}, {"smiles": "CCNC(=O)COc1ccc(OCc2ccccc2)cc1", "values": [{"measurement": "inhibition", "setting": "at 20 µM", "result": "2% (inactive)"}]}, {"smiles": "Oc1[nH]c2ccc(Br)cc2c1N=Nc1ccc(F)cc1", "values": [{"measurement": "inhibition", "setting": "at 20 µM", "result": "164% (inactive)"}]}, {"smiles": "Cc1ccc(C)n1C(Cc1ccccc1)C(=O)O", "note": "(stereo not given)", "values": [{"measurement": "inhibition", "setting": "at 20 µM", "result": "67.3% (active)"}]}, {"smiles": "COc1ccc(-c2nc(N3CCCCCC3)sc2C(=O)c2ccccc2)cc1", "values": [{"measurement": "inhibition", "setting": "at 20 µM", "result": "0.2% (inactive)"}]}, {"smiles": "O=[N+]([O-])c1cccc(-c2noc(-c3ccco3)n2)c1", "values": [{"measurement": "inhibition", "setting": "at 20 µM", "result": "-2.4% (inactive)"}]}, {"smiles": "N#C/C(=C\\c1ccc(C(=O)O)cc1)c1nc2sc3c(c2c(=O)[nH]1)CCCC3", "values": [{"measurement": "inhibition", "setting": "at 20 µM", "result": "103% (active)"}]}, {"smiles": "CC(N=C(NS(=O)(=O)c1ccc(Cl)cc1)c1ccccc1)C(=O)O", "note": "(stereo not given)", "values": [{"measurement": "inhibition", "setting": "at 20 µM", "result": "-0.1% (inactive)"}]}, {"smiles": "O=C(/C=C/c1ccccc1)Nc1ccc(Cl)cn1", "values": [{"measurement": "inhibition", "setting": "at 20 µM", "result": "1% (inactive)"}]}, {"smiles": "CC(C)CNC(=O)c1cccc(NC(=O)CCc2ccccc2)c1", "values": [{"measurement": "inhibition", "setting": "at 20 µM", "result": "0.2% (inactive)"}]}]}
